Experimental data published in PubChem BioAssay AID1259349 (Broad Institute, 2017).
“And” between values parts separate entries of the source, which are not always exact repeats. Equal entries are not always repeated. About 1,100 (6.5%) of roughly 17,000 compounds were called active.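 How the source made its calls: active means z-score of -3 or lower, meaning strong loss of probe binding signal; inactive means the rest.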 Many of the other results were omitted from the sample, so actives are more common in it than they were. The source holds several records for some structures; these can differ, active in one and inactive in another.

target: Insulin-degrading enzyme (Homo sapiens) (UniProt P14735); experiment: displacers of FL-6b probe from IDE – biochemical, fluorescence anisotropy, probe displacement, primary screen (AID 1259349); conditions: purified IDE, FL-6b probe fluorescence polarization; at 20 µM; stronger effect = lower value;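 further: His-tagged human IDE residues 42-1019 made in E. coli with 30 nM FL-6b probe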
Sequence (P14735 42-1019 limits assumed): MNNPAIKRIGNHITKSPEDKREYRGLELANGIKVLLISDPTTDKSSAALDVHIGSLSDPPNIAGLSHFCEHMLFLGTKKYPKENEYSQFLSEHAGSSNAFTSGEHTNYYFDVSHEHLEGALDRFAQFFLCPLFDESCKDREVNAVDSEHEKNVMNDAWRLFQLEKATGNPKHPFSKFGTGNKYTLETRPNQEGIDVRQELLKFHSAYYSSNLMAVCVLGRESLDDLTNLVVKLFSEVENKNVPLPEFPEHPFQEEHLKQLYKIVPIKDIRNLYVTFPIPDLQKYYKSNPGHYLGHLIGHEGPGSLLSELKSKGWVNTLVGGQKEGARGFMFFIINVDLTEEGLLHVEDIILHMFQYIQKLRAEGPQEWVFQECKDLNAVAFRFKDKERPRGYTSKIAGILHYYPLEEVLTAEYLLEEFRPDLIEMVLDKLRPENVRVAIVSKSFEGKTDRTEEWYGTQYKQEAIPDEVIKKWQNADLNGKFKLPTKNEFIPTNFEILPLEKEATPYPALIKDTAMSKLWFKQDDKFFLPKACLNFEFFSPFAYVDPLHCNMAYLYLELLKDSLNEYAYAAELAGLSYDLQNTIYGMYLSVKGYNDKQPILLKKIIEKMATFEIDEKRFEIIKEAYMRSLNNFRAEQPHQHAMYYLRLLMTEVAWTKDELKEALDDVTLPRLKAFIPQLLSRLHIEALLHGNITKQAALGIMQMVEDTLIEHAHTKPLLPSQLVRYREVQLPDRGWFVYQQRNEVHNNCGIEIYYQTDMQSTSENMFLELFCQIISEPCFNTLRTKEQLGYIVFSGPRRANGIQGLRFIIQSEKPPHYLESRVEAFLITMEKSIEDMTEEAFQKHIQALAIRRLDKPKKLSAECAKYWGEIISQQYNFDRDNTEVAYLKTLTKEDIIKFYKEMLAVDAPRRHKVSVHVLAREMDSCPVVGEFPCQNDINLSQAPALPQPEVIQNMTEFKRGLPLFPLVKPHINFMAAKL

| Compound | z-score |
| --- | --- |
| CCCC#Cc1ccc([C@H]2[C@H](CO)N3CCCCN(S(=O)(=O)CC)C[C@@H]23)cc1 | 3.45 (inactive) |
| O=C(c1cccnc1)N1CC(=O)N2[C@H](CO)[C@@H](c3ccc(-c4ccc(F)cc4)cc3)[C@@H]2C1 | -1.03 (inactive) |
| O=C(c1cccnc1)N1CC(=O)N2[C@H](CO)[C@H](c3ccc(-c4cccnc4)cc3)[C@@H]2C1 | 1.98 (inactive) |
| COc1cccc(C#Cc2ccc([C@@H]3[C@H]4CN(C(=O)Cc5ccccc5)CC(=O)N4[C@H]3CO)cc2)c1 | -0.17 (inactive) |
| CCCC#Cc1ccc([C@H]2[C@@H](CO)N3CCCCN(S(=O)(=O)CC)C[C@H]23)cc1 | 3.29 (inactive) |
| N#C[C@@H]1N[C@@H](CO)[C@@H]1c1ccc(C#Cc2ccccc2F)cc1 | -3.8 (active) |
| COc1cccc(C(=O)Nc2ccc3c(c2)C(=O)N(C)[C@H]2CC[C@@H](CC(=O)N[C@H](C)c4ccccc4)O[C@H]2CO3)c1 | -4.24 (active) |
| CNC[C@H]1OCCCC[C@@H](C)Oc2ccc(NS(=O)(=O)c3ccc(F)cc3)cc2C(=O)N([C@H](C)CO)C[C@H]1C | 0.482 (inactive) |
| Cc1ccccc1-c1ccc(C2[C@@H]3CN(C(=O)C4CCCCC4)C[C@H]2N3)cc1 (stereo not given in full) | 1.9 (inactive) and -13.9 (active) |
| O=C(C1CCCCC1)N1CC(=O)N2[C@H](CO)[C@H](c3ccc(Br)cc3)[C@H]2C1 | 2.21 (inactive) |
| O=S(=O)(c1ccccc1)N1C[C@@H]2[C@H](c3ccccc31)[C@H](CO)N2Cc1ccccn1 | 2.16 (inactive) |
| COc1ccc(C#Cc2ccc([C@H]3[C@@H](CO)N4CCCCN(C(=O)Nc5ccccc5)C[C@H]34)cc2)cc1 | 4.38 (inactive) |
| O=C(CC1CC1)N1CC(=O)N2[C@H](CO)[C@H](c3ccc(C#Cc4ccc(F)cc4)cc3)[C@@H]2C1 | 3.38 (inactive) |
| C[C@@H]1CN([C@H](C)CO)C(=O)Cc2cc(N(C)C)ccc2O[C@H]1CN(C)C(=O)NC1CCCCC1 | -0.478 (inactive) |
| O=C(CN1CCOCC1)N1CCCCN2[C@@H](CO)[C@H](c3ccc(/C=C/c4ccccc4)cc3)[C@@H]2C1 | -4.3 (active) |
| OC[C@H]1[C@H](c2ccc(-c3ccccc3F)cc2)[C@H]2CN(Cc3cncnc3)CCCCN21 | -3.23 (active) |
| Cc1ccccc1S(=O)(=O)N1C[C@H](O)COC[C@H]2O[C@H](CC(=O)N3CCCCC3)CC[C@@H]21 | -0.576 (inactive) |
| COc1ccc2c3c([nH]c2c1)[C@H](CO)N(Cc1nccs1)CC31CCN(Cc2cccnc2)CC1 | -0.878 (inactive) |
| COc1ccc(C#Cc2ccc([C@@H]3[C@@H](CO)N4CCCCN(C(=O)c5ccncc5)C[C@@H]34)cc2)cc1 | -0.38 (inactive) |
| CC(C)CC#Cc1ccc([C@H]2[C@@H](CO)N3C(=O)CN(C(=O)CN4CCOCC4)C[C@H]23)cc1 | 2.46 (inactive) |
| CCNC(=O)c1cc2c(c(-c3cccc(-c4cncnc4)c3)n1)[C@H](CCO)N(C(C)=O)C2 | -0.344 (inactive) |
| C[C@@H](NC(=O)C[C@H]1CC[C@H]2[C@H](COc3ccc(NS(=O)(=O)c4ccc(Cl)cc4)cc3C(=O)N2C)O1)c1ccccc1 | 0.297 (inactive) |
| O=C(c1ccc(F)cc1)N1CCCCN2[C@H](C1)[C@@H](c1ccc(C#CC3(O)CCCC3)cc1)[C@@H]2CO | -3.65 (active) |
| COCC(=O)N1CC(=O)N2[C@H](CO)[C@@H](c3ccc(-c4ccccc4F)cc3)[C@H]2C1 | -0.201 (inactive) |
| O=C(Cc1ccccn1)N1CC(=O)N2[C@H](C1)[C@@H](c1ccc(-c3ccccc3)cc1)[C@@H]2CO | -6.31 (active) |
| CCC(=O)N1CC[C@H]2[C@@H]1c1cc(-c3ccc(C#N)cc3)ccc1N(C)[C@H]2CO | -0.903 (inactive) |
| COc1ccccc1-c1ccc([C@@H]2[C@@H](CO)N3CCCCN(C(=O)c4ccncc4)C[C@@H]23)cc1 | -4.74 (active) |
| O=C(Cc1cccnc1)N1CC(=O)N2[C@H](CO)[C@@H](c3ccc(/C=C/c4ccccc4)cc3)[C@H]2C1 | -1.1 (inactive) |
| CN(C)CC(=O)N1CC2(C1)[C@H](c1ccccc1)[C@H](CO)N2C(=O)C1CC1 | -1.06 (inactive) |
| N#C[C@H]1[C@H](c2ccc(C#Cc3ccc(F)cc3)cc2)[C@@H](CO)N1C(=O)C1CCCC1 | 6.39 (inactive) |
